A selection: hits, their analogues and other compounds. The true share with any hit is near 17%.
HepG2 tox: counter-screen for TGF-b inhibitors: cytotoxicity in HepG2 cells. AID 588856. 410,000 compounds, 0.76% hits. HepG2 CAGA-GFP viability, ATP luminescence, 18 h. Potency, µM (doses to about 46.1 µM), usual class: cytotoxic
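CellTiter-Glo luminescence gave cytotoxicity after 18 hours at 37 degrees C. The cells were HepG2 CAGA-GFP in 1% FBS DMEM, stimulated with 500 pg/mL TGF-beta after compound addition. %Activity was normalised to no-cell wells (complete cell-killing) and DMSO (no toxicity), and curves were fitted and classified.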
S2 tox: reduces viability in counter-screen for ATXN expression inhibitors; 400,000 compounds, 0.49% hits; S2 cells (HEK-293 line with an ATXN2-luciferase reporter) viability, CellTiter-Fluor protease fluorescence, 24 h; Potency, µM (highest dose often 56.7 µM), usual class: cytotoxic; note: nearly all actives have a fitted effect of over 40% in size
TDP1 cell CPT: growth inhibition of DT40 Tdp1-/-;hTDP1 cells with camptothecin (screen for TDP1 inhibitors); chicken DT40 Tdp1-/-;hTDP1 cells + 20 nM CPT, ATP luminescence, 48 h; Potency, µM (highest dose often 46.2 µM), most hits filed as inhibitors; 420,000 compounds, 12% hits; note: nearly all actives have a fitted effect of over 55% in size
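Chicken DT40 Tdp1-/- cells stably complemented with human TDP1 were seeded at 400 cells/well in medium containing 20 nM camptothecin, exposed to pin-transferred compounds, and grown at 37 °C for at least 48 hr. Viability was read as ATP luminescence.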
ATXN2 expr inh: ATXN2 expression inhibition; HEK-293 ATXN2-luciferase reporter, luminescence, 24 h; Potency, µM (series often up to 57 µM), usual class: inhibitors; 360,000 compounds, 0.72% hits; AID 1745845; note: nearly all actives have a fitted effect of over 55% in size
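qHTS (up to 57 uM final) was run with 24 h compound exposure of reporter cells at 37 °C. Each well was multiplexed: SteadyGlo luminescence measured ATXN2-luciferase expression after a fluorogenic Gly-Phe-AFC viability readout (25 uM final).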
DT40 TDP1 no CPT: qHTS for Inhibitors of human tyrosyl-DNA phosphodiesterase 1 (TDP1): qHTS in cells in absence of CPT; DT40 Tdp1-/- hTDP1 cells, no CPT, ATP luminescence, 48 h; Potency, µM (top dose mostly 46.2 µM), hits mostly inhibitors; 420,000 compounds, 15% hits; AID 686978, 2013; note: nearly all actives have a fitted effect of over 55% in size
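Chicken DT40 Tdp1-/- cells stably complemented with human TDP1 were seeded at 400 cells/well with DMSO in place of 20 nM camptothecin. After compound pinning, cells grew at least 48 hr at 37 °C; viability read by CellTiter-Glo luminescence.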
TGFb SMAD3 inh: blocks TGF-b signaling; 410,000 compounds, 1.2% hits; HepG2 CAGA-GFP TGF-b/SMAD3 reporter, GFP fluorescence, 18 h; TGF-beta stimulated, 500 pg/mL final; Potency, µM (top dose mostly 46.1 µM), most hits filed as inhibitors; AID 588855; note: nearly all actives have a fitted effect of over 65% in size
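HEPG2 CAGA-GFP cells (1000/well, DMEM with 1% FBS) were pre-incubated 2 h at 37 degrees C, given compound by pin tool, then stimulated with TGF-beta at 500 pg/mL final for 18 h before per-cell GFP fluorescence imaging.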
Hits are given with their value; . = inactive; ? = inconclusive; / = not tested or not shown; ! = not confirmed by another sample; [ ] = dose if it differs, or a comment. Calls come from the whole dose curve; as a rule, active = well fitted curve in the direction sought with a large enough effect; inconclusive = small, poorly fitted or top-dose-only effect, or another doubt; inactive = no such curve, though single readings can be large; an effect the other way counts as inactive or inconclusive.

SMILES	HepG2 tox	S2 tox	TDP1 cell CPT	ATXN2 expr inh	DT40 TDP1 no CPT	TGFb SMAD3 inh
CC(C)(C)CC(C)(C)NC(=O)CSCC(=O)Nc1ccc2ccccc2c1	.	.	18.4µM	.	?	?
COc1ccc(OCc2cc(C(=O)NC3Cc4ccccc4C3)no2)c(Cl)c1	.	.	3.26µM	.	3.66µM	.
COc1cc(OC)c(C(=O)OC(C)C(=O)Nc2cccc(C(F)(F)F)c2)cc1OC (centres undefined)	.	.	23µM	.	?	?
CCn1c(CC(=O)Nc2ccccc2)nnc1SCC(=O)Nc1nncs1	.	.	.	.	.	.
CCc1c(C(C)=O)oc2ccc3c(C)cc(=O)oc3c12	.	.	.	.	?	.
CC(C)(C)NC(=O)C(CCc1ccccc1)n1c(=O)c(-c2cc3ccccc3[nH]2)nc2ccccc21 (centres undefined)	/	/	14.6µM	/	13µM	/
CCOC(=O)C1=CN(Cc2ccco2)S(=O)(=O)N(C)C1c1ccc2ccccc2c1 (centres undefined)	.	.	20.6µM	.	?	.
CC(C)NC(=O)N1CC2(CCN(C(=O)c3ccco3)CC2)C1	/	/	.	/	.	/
Cc1c(CCOC(=O)CC23CC4CC(CC(C4)C2)C3)sc[n+]1CC(=O)c1ccccc1	.	/	21µM	.	15µM	?
CC1=N/C(=C/c2ccc([N+](=O)[O-])cc2)C(=O)N1c1ccc(Cl)cc1Cl	.	.	?	.	26µM	.
CN(C)CCNC(=O)c1cccc(-c2cnc3c(NC=O)cc(-c4ccc(F)cc4)cn23)c1	11µM	/	4.6µM	.	5.2µM	?
Cc1ccc(C(O)c2ncc(-c3ccc4ccccc4c3)[nH]2)cc1 (centres undefined)	.	.	?	.	?	.
COc1ccc(Cl)cc1/C=N/NC(=O)c1c(-c2ccccc2)noc1C	.	.	.	.	.	.
CCOC(=O)c1cc(S(=O)(=O)N2CCN(c3ccccc3F)CC2)[nH]n1	.	.	?	.	?	.
CCCCSCCCNC(=O)CCCN1C(=O)c2ccccc2Sc2ncccc21	.	.	?	.	16.4µM	.
O=C(COC(=O)C1CC1)Nc1ccc2c(c1)OCO2	.	.	.	.	.	.
CCOc1ccc(S(=O)(=O)N2CCOCC2)cc1NC(=O)CN1C(=O)NC(CC)(c2ccccc2)C1=O (centres undefined)	.	.	.	.	.	.
O=C(O)c1c(O)c(-c2ccccc2)nc2ccccc12	/	.	/	.	/	/
Cc1[nH]nc(-c2ccc(O)cc2O)c1Oc1ccccc1	.	.	?	.	?	?
COc1ccc(-c2nc(CS(=O)(=O)CC(=O)Nc3ccc(Cl)cc3)c(C)o2)cc1	.	?	10.3µM	.	20.6µM	.
COc1ccc(Cl)cc1NC(=O)c1cc2nc(-c3ccc4c(c3)OCO4)cc(C(F)(F)F)n2n1	.	.	.	.	.	.
Cc1ccc(C)c(NC(=O)CCN2C(=O)c3ccccc3Sc3ncccc32)c1	.	/	?	/	18.4µM	.
Cc1ccc(NC(=O)c2ccc(Cl)c(N3C(=O)C=CC3=O)c2)cc1	.	?	1.16µM	?	2.06µM	?
CCC(=O)Nc1ccc(/C(C)=N/NC(=O)c2c(Br)c(C)nn2C)cc1	.	.	?	.	15µM	?
OC[C@@H]1CN(Cc2cccc(C(F)(F)F)c2)C[C@H](n2cnc3c(NCc4ccc(F)cc4)ncnc32)O1	.	?	18µM	?	9.2µM	?
SMILES	HepG2 tox	S2 tox	TDP1 cell CPT	ATXN2 expr inh	DT40 TDP1 no CPT	TGFb SMAD3 inh
CC(C)Oc1cc(F)ccc1-c1cc(C(=O)NCC2CCCCC2)[nH]n1	.	.	.	.	?	.
CCCCN(C(=O)C1CCC1)c1c(N)n(CC(C)C)c(=O)[nH]c1=O	.	.	.	.	.	.
CCCCN(CC)CCCNC(=S)Nc1ccc2nc(N3CCN(C)CC3)cc(C)c2c1	.	?	?	.	16µM	.
CCc1ccc(NC(=O)Cn2ccn(-c3ccc(C)c(C)c3)c(=O)c2=O)cc1	.	/	.	/	.	.
CC(=O)N(c1ccc(Cl)cc1)C1SC(=O)N(c2ccccc2)C1=O (centres undefined)	/	/	.	/	?	/
Clc1ccc2c(c1)Nc1ccccc1CC2	.	.	?	.	?	.
Cc1cc(C(=O)NC2CCCN(Cc3ccc(Cl)cc3)C2)c(C)o1 (centres undefined)	.	.	?	.	?	.
Cc1ccc(-n2ncc(C(=O)N3CCN(C(=O)c4ccco4)CC3)c2C2CCN(C(=O)OC(C)(C)C)CC2)cc1	.	/	.	/	.	.
O=C(CSc1cn(CCNC(=O)c2cccs2)c2ccccc12)NC1CCCC1	.	.	16µM	.	16µM	.
Cc1cc(C)cc(-n2c(SCC(=O)N3CCCC3)nc3c([nH]c4ccccc43)c2=O)c1	.	.	.	.	.	.
COc1cc2c(cc1NC(=O)c1cccc(F)c1)CCCC2	.	.	?	.	?	.
C[C@H](CO)N1C[C@H](C)[C@H](CN(C)Cc2ccc(-c3ccccc3)cc2)Oc2ccc(NS(=O)(=O)c3ccccc3)cc2CC1=O	11µM	?	16µM	?	18µM	?
Cc1ccc(Sc2c(C)nn(C(=O)COc3ccc(F)cc3)c2C)cc1	.	.	.	.	.	.
COc1cccc2sc(=NC(=O)CS(=O)(=O)c3ccc(Cl)cc3)n(C)c12	.	.	7.3µM	.	2.3µM	.
O=C(NCCOc1nc(N2CCCCC2)nc(N2CCCCC2)n1)Nc1ccccc1	.	?	?	.	23µM	.
CCCCN(C)CC(O)Cn1cc(/C=C/C(=O)c2ccc(OC)c(OC)c2)c2ccccc21 (centres undefined)	.	/	18µM	22µM	21µM	?
Cc1nc2cncnc2n(-c2ccccc2)c1=O	/	/	.	/	.	/
CCC1CCCCN1Cc1c(O)ccc2c(=O)c(-c3ccccc3OC)coc12 (centres undefined)	.	.	.	/	.	.
Cc1cc(S(=O)(=O)Nc2c(C)nn(C)c2C)c(Cl)cc1Cl	.	?	.	.	?	.
COc1ccccc1CNC(=O)CCC1N=C2c3ccccc3N=C(SCc3ccc(Cl)cc3)N2C1=O (centres undefined)	.	/	?	/	?	.
O=C1N=c2ccccc2=C1c1c(O)n(-c2cccc(F)c2)[nH]c1=O	.	.	21µM	.	?	.
O=C(O)c1ccccc1[O-].O=C(O)c1ccccc1[O-].[Zn+2]	/	.	.	/	.	/
COc1ccc2c(c1OC)C(Cc1ccccc1)N1CCc3cc4c(cc3C1C2)OCO4 (centres undefined)	/	/	5.96µM	/	11.9µM	/
Nc1nc(N)nc(-c2ccc(Cl)c(Cl)c2)n1	.	.	21µM	.	12µM	?
Cc1cccc(C(C)C)c1NC(=O)C1CCCN1S(=O)(=O)c1cccc2nsnc12 (centres undefined)	.	.	23µM	.	15µM	?
c1ccc(-c2nc(-c3ccco3)n3ccccc23)cc1	.	.	10.3µM	.	?	.
COCCNC(=S)N1CCN(c2nc(-c3cccc(OC)c3)cs2)CC1	.	.	?	.	?	.

Screening data: PubChem BioAssay, National Center for Advancing Translational Sciences (NCATS)
